# Laboratory results taken from PubChem BioAssay AID1259421 (Broad Institute, 2018).
# Values joined by “and” are separate entries in the source; they are usually repeats but may differ in a detail not shown here. Equal values may be shown once. About 610 (9.5%) of roughly 6,400 compounds were called active. This is one part of a sample in which actives are shown more often than they occur. No stated cut-off is given here; in the data, active means activity change below about -70%; inconclusive means no clear call, values can overlap the other calls; inactive means above that. Some compounds were tested as several samples or in several runs, with calls that do not always agree.
# Assay: Toxoplasma gondii ME49Luc growth in HeLa cells, luciferase, no IFN-y, primary screen (AID 1259421)
# Conditions: T. gondii ME49Luc in HeLa, 72 h, stronger effect = lower value, concentration not given here
row,Compound,"activity change, negative = inhibition"
1,CC(=O)OCC(=O)[C@@]1(O)[C@H](C)CC2C3CCC4=CC(=O)C=C[C@]4(C)[C@@]3(F)[C@@H](O)C[C@@]21C (some centres undefined),-8.27% (inactive)
2,COc1cc(N2CCC(N(C)C)CC2)ccc1Nc1ncc(Cl)c(Nc2ccccc2P(C)(C)=O)n1,-60.2% (inactive)
3,C[C@H]1O[C@@H](O[C@H]2[C@@H](O)C[C@H](O[C@H]3[C@@H](O)C[C@H](O[C@H]4CC[C@]5(C)C6CC[C@]7(C)[C@@H](C8=CC(=O)OC8)CC[C@]7(O)C6CC[C@@H]5C4)O[C@@H]3C)O[C@@H]2C)C[C@H](O)[C@@H]1O (some centres undefined),-83.2% (active) and -93.3% (active)
4,CCCC(CCC)C(=O)Nc1ccn([C@@H]2O[C@H](CO)[C@@H](O)C2(F)F)c(=O)n1,-1.71% (inactive)
5,NS(=O)(=O)OC[C@@H]1C[C@@H](n2ccc3c(N[C@H]4CCc5ccccc54)ncnc32)C[C@@H]1O,-17.2% (inactive)
6,CN1C2CCC1CC(OC(=O)c1c[nH]c3ccccc13)C2 (centres undefined),2.23% (inactive)
7,CO[C@H]1C[C@H]2CC[C@@H](C)[C@@](O)(O2)C(=O)C(=O)N2CCCC[C@H]2C(=O)O[C@H]([C@H](C)C[C@@H]2CC[C@H](OC(=O)C(C)(CO)CO)[C@H](OC)C2)CC(=O)[C@H](C)/C=C(\C)[C@@H](O)[C@@H](OC)C(=O)[C@H](C)C[C@H](C)/C=C/C=C/C=C/1C,9.08% (inactive)
8,CCCCCCOC(=O)/N=C(/N)c1ccc(NCc2nc3cc(C(=O)N(CCC(=O)OCC)c4ccccn4)ccc3n2C)cc1,13.2% (inactive)
9,COc1cc2c(cc1OC)C1Cc3ccc(OC)c(OC)c3CN1CC2 (centres undefined),8.53% (inactive)
10,CS(=O)(=O)Nc1c(O)ccc2c1CCCC2C1=NCCN1 (centres undefined),15.3% (inactive) and 0.146% (inactive)
11,C[C@H]1COc2c(C3(N)CC3)c(F)cc3c(=O)c(C(=O)O)cn1c23,14.1% (inactive)
12,CCC(=O)O[C@@H](OP(=O)(CCCCc1ccccc1)CC(=O)N1C[C@H](C2CCCCC2)C[C@H]1C(=O)O)C(C)C (some centres undefined),11.7% (inactive)
13,CC(C)=CCC[C@](C)(O)[C@H]1CC[C@]2(C)[C@@H]1[C@H](O)C[C@@H]1[C@@]3(C)CC[C@H](O)C(C)(C)[C@@H]3[C@@H](O)C[C@]12C,8.14% (inactive)
14,O=C1CN2Cc3c(ccc(Cl)c3Cl)N=C2N1,-78.8% (active) and -0.538% (inactive)
15,Cc1ccc(C(=O)N(CCCN)[C@@H](c2nc3cc(Cl)ccc3c(=O)n2Cc2ccccc2)C(C)C)cc1,-72.6% (active)
16,O=C(/C=C/c1cccc(S(=O)(=O)Nc2ccccc2)c1)NO,-80.9% (active)
17,Fc1ccc(C2CCNCC2COc2ccc3c(c2)OCO3)cc1 (centres undefined),28.3% (inactive)
18,CCCC(=O)N1CCCN(c2nc(N)c3cc(OC)c(OC)cc3n2)CC1,13% (inactive)
19,Clc1ccc(-c2nc3sccn3c2/C=N/OCc2ccc(Cl)c(Cl)c2)cc1,27.7% (inactive) and 3.2% (inactive)
20,CC(C)(C)NC(=O)N[C@H](C(=O)N1C[C@H]2[C@@H]([C@H]1C(=O)NC(CC1CCC1)C(=O)C(N)=O)C2(C)C)C(C)(C)C (some centres undefined),0.503% (inactive)
21,CNc1cc(OC)c(C(=O)N[C@@H]2CCN(Cc3ccccc3)[C@@H]2C)cc1Cl (racemic),26% (inactive)
22,N#Cc1c(N)nc(SCc2csc(-c3ccc(Cl)cc3)n2)c(C#N)c1-c1ccc(OCCO)cc1,-62.2% (inactive)
23,CC(=O)O[C@@H]1CC[C@@]2(C)C(C[C@@H](OC(C)=O)[C@@]3(C)C4=CC(=O)O[C@@H](c5ccoc5)[C@]4(C)CCC23)C1(C)C (some centres undefined),12.5% (inactive)
24,CCCC(=O)O,16.3% (inactive) and 10.7% (inactive)
25,C[N+]1(C)[C@@H]2CC(OC(=O)[C@H](CO)c3ccccc3)C[C@H]1[C@@H]1O[C@@H]12 (some centres undefined),10.8% (inactive)
26,CC[C@@H](C(=O)[C@@H](C)[C@@H](O)[C@H](C)[C@@H]1O[C@@H]([C@@H](CC)C(=O)O)CC[C@@H]1C)[C@H]1OC2(C=C[C@@H](O)[C@]3(CC[C@@](C)(C4CC[C@](O)(CC)[C@H](C)O4)O3)O2)[C@H](C)C[C@@H]1C (some centres undefined),-90.6% (active)
27,CN[C@@H](C)[C@H]1[C@H](O)C[C@@]2(C)[C@@H]3CC[C@H]4C(C)(C)[C@@H](NC)CC[C@@]45C[C@@]35CC[C@]12C,6.16% (inactive)

row,Compound,"activity change, negative = inhibition"
1,CC(=O)NC1C(O)OC(COS(=O)(=O)O)C(OC2OC(C(=O)O)C(OC3OC(CO)C(OC4OC(C(=O)O)C(O)C(O)C4OS(=O)(=O)O)C(OS(=O)(=O)O)C3NS(=O)(=O)O)C(O)C2OS(=O)(=O)O)C1O (centres undefined),9.64% (inactive)
2,Cc1cn([C@@H]2C[C@@H](O)[C@H](CO)O2)c(=O)[nH]c1=O,-2.77% (inactive)
3,C=CCOC(Cn1ccnc1)c1ccc(Cl)cc1Cl (centres undefined),26.1% (inactive) and 17.1% (inactive)
4,[2H]C([2H])([2H])C(O)(CCO[C@@H](C)[C@H]1CC[C@H]2/C(=C/C=C3/C[C@@H](O)C[C@H](O)C3=C)CCC[C@]12C)C([2H])([2H])[2H],0.514% (inactive)
5,CN(C)CCCCC(=O)Nc1ccc(NC(=S)NC(=O)c2ccc(C(C)(C)C)cc2)cc1,78.2% (inactive)
6,CC(=O)O[C@@]12CO[C@@H]1C[C@H](O)[C@@]1(C)C(=O)[C@H](O)C3=C(C)[C@@H](OC(=O)[C@H](O)[C@@H](NC(=O)OC(C)(C)C)c4ccccc4)C[C@@](O)([C@@H](OC(=O)c4ccccc4)C12)C3(C)C (some centres undefined),-80.2% (active)
7,Cc1oc(=O)oc1CN1CCN(c2cc3c(cc2F)c(=O)c(C(=O)O)c2n3C(C)S2)CC1 (centres undefined),19.8% (inactive)
8,Cn1cc(-c2[nH]c3cc(NC(=O)[C@H](N)C4CCCCC4)cc4c3c2C=NNC4=O)cn1,-91.8% (active) and -59.2% (inactive)
9,CCCC(CCC)C(=O)OC1C[C@H]2CC[C@@H](C1)[N+]2(C)C (some centres undefined),9.62% (inactive)
10,CC1(C)CC(=O)c2c(C(F)(F)F)nn(-c3ccc(C(N)=O)c(NC4CCC(O)CC4)c3)c2C1 (centres undefined),-81.9% (active)
11,Clc1cccc2c1CN(C1=NCCN1)C2,4.53% (inactive) and 6.96% (inactive)
12,CCCCCCCCCCCCCCCC(=O)OC1C(SC)OC(C(NC(=O)C2CC(CCC)CN2C)C(C)Cl)C(O)C1O (centres undefined),-9.26% (inactive)
13,COc1cc(/C=C2\CCCN([C@@H](C)c3ccc(F)cc3)C2=O)ccc1-n1cnc(C)c1,-5.26% (inactive)
14,CCCCCCc1ccc(O)cc1O,10.9% (inactive)
15,CC(=O)Nc1nnc(S(N)(=O)=O)s1,18.1% (inactive) and 14.1% (inactive)
16,CNC(=O)CN(CCN(CCN(CC(=O)O)CC(=O)NC)CC(=O)O)CC(=O)O.[Gd],9.1% (inactive)
17,COc1ccc(CNc2nc(N3CCC[C@H]3CO)ncc2C(=O)NCc2ncccn2)cc1Cl,-6.59% (inactive)
18,Brc1cc2c(cc1[C@H]1Nc3ccccc3[C@H]3C=CC[C@H]31)OCO2 (racemic),11.8% (inactive)
19,CC[C@@H](C(=O)O)[C@@H]1O[C@@H]([C@@H](C)[C@H](O)[C@H](C)C(=O)[C@H](CC)[C@H]2O[C@]3(C=C[C@@H](O)[C@]4(CC[C@@](C)(C5CC[C@](O)(CC)[C@H](C)O5)O4)O3)[C@H](C)C[C@@H]2C)[C@@H](C)C[C@H]1C (some centres undefined),-82.4% (active)
20,CCC[C@@H]1C[C@@H](C(=O)N[C@H]([C@H]2O[C@H](SC)[C@H](O)[C@@H](O)[C@H]2O)[C@H](C)O)N(C)C1,-17.1% (inactive)
21,CCN(CC)CCNC(=O)c1ccc(I)cc1,11.1% (inactive)
22,NS(=O)(=O)c1cc2c(cc1Cl)NC(CC1CCCC1)NS2(=O)=O (centres undefined),18.7% (inactive)
23,COc1cc2ncnc(Nc3ccc(Oc4ccccc4)cc3)c2cc1OC,2.86% (inactive)
24,O=c1[nH]nc(Sc2ncc([N+](=O)[O-])s2)n1-c1ccc2c(c1)OCCO2,34.4% (inactive)
25,Cc1nc(Nc2ncc(C(=O)Nc3c(C)cccc3Cl)s2)cc(N2CCN(CCO)CC2)n1,-75.5% (active) and -82.6% (active)
26,COc1cc(/C=C/C(=O)O)cc(OC)c1O,-2.18% (inactive)
27,COc1ccc(Cc2cnc(N)nc2N)cc1OC,9.87% (inactive)

row,Compound,"activity change, negative = inhibition"
1,CCCc1c(OCC(O)COc2ccc3c(=O)cc(C(=O)O)oc3c2CCC)ccc(C(C)=O)c1O (centres undefined),10.3% (inactive) and -5.08% (inactive)
2,O=c1[nH]c(=O)c2[nH]c(=O)[nH]c2[nH]1,3.85% (inactive)
3,COc1ccccc1Oc1c(NS(=O)(=O)c2ccc(C)cn2)nc(-c2ccncc2)nc1OC,7.32% (inactive)
4,CCCCCCCCCCCCCCCCn1cc[n+](Cc2ccccc2)c1C,-85.6% (active)
5,CC(C)(N)C(=O)N[C@H](COCc1ccccc1)C(=O)N1CCC2(CC1)CN(S(C)(=O)=O)c1ccccc12,5.12% (inactive)
6,C=C[C@@](C)(O)CCC1C(=C)CCC2[C@@](C)(CO)CCC[C@]12C (some centres undefined),13.4% (inactive)
7,C=CC(C)(C)c1cc(/C=C/C(=O)c2ccc(O)cc2)c(OC)cc1O,187% (inactive)
8,O=C1Cc2c([nH]c3ccc(Br)cc23)-c2ccccc2N1,406% (inactive) and -6.73% (inactive)
9,CN(C)CC[C@H](CSc1ccccc1)Nc1ccc(S(=O)(=O)NC(=O)c2ccc(N3CCN(Cc4ccccc4-c4ccc(Cl)cc4)CC3)cc2)cc1[N+](=O)[O-],-28.3% (inactive)
10,Cc1ccc2c(=O)c3cccc(CC(=O)O)c3oc2c1C,9.87% (inactive)
11,CCCCCCCCCCCCC/C=C/[C@@H](O)[C@H](CO)NC(C)=O,16.6% (inactive)
12,O=C(O)CCC/C=C/CC1COC(C(F)(F)F)OC1c1ccccc1O (centres undefined),0.246% (inactive)
13,Cn1cc(-c2cnc3ccc4ccc(CS(=O)(=O)NCc5ccccn5)cc4c(=O)c3c2)cn1,-4.03% (inactive)
14,O=C1CC[C@@H](C(=O)O)N1,4.43% (inactive)
15,COC(=O)[C@@]12OC[C@]34[C@H]([C@@H](O)[C@@H]1O)[C@@]1(C)CC(=O)C(=O)C(C)[C@@H]1C[C@H]3OC(=O)[C@H](OC(=O)/C=C(\C)C(C)C)[C@@H]24 (some centres undefined),-83.7% (active)
16,CCN(CC)C(=O)c1cccc(C)c1,17.6% (inactive) and -3.28% (inactive)
17,CN([NH2+][O-])c1cc(O)ccc1O,11.6% (inactive)
18,CC(C)=CCC[C@](C)(O)[C@H]1CC[C@]2(C)[C@@H]1[C@H](O)C[C@@H]1[C@@]3(C)CC[C@H](O)C(C)(C)[C@@H]3CC[C@]12C,27.9% (inactive)
19,C[C@H]1[C@H](OC(=O)CCC(=O)O)O[C@@H]2O[C@@]3(C)CC[C@H]4[C@H](C)CC[C@@H]1[C@@]24OO3,-80.6% (active)
20,CC(C)c1nc(N(C)S(C)(=O)=O)nc(-c2ccc(F)cc2)c1/C=C/[C@@H](O)C[C@@H](O)CC(=O)O,15.1% (inactive) and -35.2% (inactive)
21,Fc1ccc(-n2cc(CCCCN3CCC4(CC3)OCc3ccccc34)c3ccccc32)cc1,-77.2% (active)
22,C[C@]12CCC(=O)C=C1C=CC1C2CC[C@@]2(C)C1CC[C@@]21CCC(=O)O1 (some centres undefined),4.56% (inactive) and -4.95% (inactive)
23,O=C(C[C@H]1NCCC[C@@H]1O)Cn1cnc2cc(Br)c(Cl)cc2c1=O,-86% (active)
24,CN(C)CCCc1cc(C(=O)Nc2ccc(-c3ccncc3)cc2)ccc1O,4.74% (inactive)
25,CCCCCCCCCCCC[C@H](C(=O)O)[C@@H](C)C(=O)O,2.19% (inactive)
